SARS PLpro yeast – blocks SARS-CoV papain-like protease in a yeast assay; S. cerevisiae expressing SARS-CoV PLpro, growth rescue; Potency, µM (highest dose often 32.9 µM), for the others: at the highest dose activity, positive = growth rescue, hits mostly activators; actives 0.19% (n = 330,000); note: potency is the fitted concentration of half-maximal effect; 0% is about no effect; nearly all actives have a fitted effect of over 55% in size
TbPYK inhibitor – inhibitors of Trypanosoma brucei pyruvate kinase; TbPYK enzyme, Kinase-Glo Plus ATP luminescence, 45 min; Potency, µM (top dose mostly 76.8 µM), for inactives: top-dose activity, negative = inhibition, hits mostly inhibitors; actives 0.12% (n = 410,000); AID 624173; active = well fitted curve in the direction sought with a large enough effect; inconclusive = small, poorly fitted or top-dose-only effect, or another doubt; inactive = no such curve, though single readings can be large; an effect the other way counts as inactive or inconclusive; note: potency is the fitted concentration of half-maximal effect; % is set by controls: 0 for no effect and ±100 for the full control effect; nearly all actives have a fitted effect of over 50% in size
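ADP (130 uM final) triggers the TbPYK reaction after compound addition; incubation is 45 min at room temperature. Kinase-Glo Plus is then added and luminescence imaged. Normalized data are fitted to concentration-effect curves.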
LmPK inh – LmPK (Leishmania mexicana) enzyme inhibition; purified LmPK, Kinase-Glo ATP luminescence, 1 h; Potency, µM (top dose mostly 57.5 µM), without a hit: at the top dose activity change, negative = inhibition, actives largely listed as inhibitors; actives 0.37% (n = 290,000); active = well fitted curve in the direction sought with a large enough effect; inconclusive = small, poorly fitted or top-dose-only effect, or another doubt; inactive = no such curve, though single readings can be large; an effect the other way counts as inactive or inconclusive; note: potency is the fitted concentration of half-maximal effect; % is set by controls: 0 for no effect and ±100 for the full control effect
Target sequence (Q27686 whole entry, looked up): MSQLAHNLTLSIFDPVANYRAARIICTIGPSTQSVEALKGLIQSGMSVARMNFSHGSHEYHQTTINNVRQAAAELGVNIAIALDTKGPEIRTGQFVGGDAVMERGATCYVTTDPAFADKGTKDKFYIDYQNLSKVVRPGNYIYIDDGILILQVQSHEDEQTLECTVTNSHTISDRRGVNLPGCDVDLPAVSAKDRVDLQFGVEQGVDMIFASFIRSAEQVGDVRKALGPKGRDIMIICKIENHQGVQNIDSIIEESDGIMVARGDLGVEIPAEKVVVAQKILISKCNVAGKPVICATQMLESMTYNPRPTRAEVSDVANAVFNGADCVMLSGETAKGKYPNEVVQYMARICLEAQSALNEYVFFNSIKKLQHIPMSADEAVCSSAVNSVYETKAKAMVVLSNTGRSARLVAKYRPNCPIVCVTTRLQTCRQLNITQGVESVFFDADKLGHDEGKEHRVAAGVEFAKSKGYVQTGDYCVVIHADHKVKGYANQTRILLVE
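In 50 mM imidazole pH 7.2 with 7 mM MgCl2, LmPK (0.1 nM) turned over PEP (0.5 mM) and ADP (0.1 mM) for 1 h at room temperature. Luciferase read-out of ATP.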
Cycloheximide cs – affects cycloheximide protein synthesis inhibition readout, counter-screen; actives 12% (n = 300,000); AID 2314; max response, %; cell reporter, cycloheximide protein synthesis inhibition counterscreen; in the data active = max response mostly above about 13%, no sharp cut-off; inactive = mostly below about 14%; note: read at 38.3 µM for the half of the compounds with a filed dose; 0% is about no effect
Shiga toxin inh – Shiga toxin inhibition; Vero cells, Shiga toxin protein synthesis inhibition reporter; inhibition, % at 38.7 µM; actives 9.2% (n = 290,000); in the data active = inhibition mostly above about 28%, no sharp cut-off; inactive = mostly below about 43%; note: 0% is about no effect
NS1 function inh – blocks influenza NS1 protein function. Potency, µM (doses to about 46.1 µM), for the others: top-dose activity, positive = more growth. actives 0.4% (n = 270,000). AID 2326; note: potency is the fitted concentration of half-maximal effect; actives are rising curves; nearly all actives have a fitted effect of over 50% in size
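OD600 was taken as the measure of yeast growth restored by compound in an NS1-expressing S. cerevisiae strain. Cells had been washed out of glucose medium and diluted 1:100 into galactose -URA medium, pH 6.0.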
* hit, by the source's call; [ ] = another dose, or the depositor's remark. This is one part of a sample in which hits are shown more often than they occur. Unless noted, calls come from the whole dose curve.

What do the screens show for `O=C1NC[C@@H](CCCCN2C[C@H](Cc3ccc(O)cc3)N(CC3CCCCC3)C(=O)C2=O)N(Cc2ccccc2)C1=O`?
TbPYK inhibitor: 4%

What do the screens show for `CC(C)NC(=O)NC(=O)COc1c(F)c(F)cc(F)c1F`?
SARS PLpro yeast: 10%; TbPYK inhibitor: -3%; LmPK inh: -4%; Cycloheximide cs: 5; Shiga toxin inh: 21; NS1 function inh: 3%

What do the screens show for `CN1CCN(c2ccc(NC(=S)NC(=O)c3cccc4c(Br)cccc34)cc2)CC1`?
SARS PLpro yeast: 8%; TbPYK inhibitor: -4%; LmPK inh: 8%; Cycloheximide cs: -1; Shiga toxin inh: -3; NS1 function inh: 12%

How did CC1C(C#N)=C(N)OC2=C1C(=O)CC(C)(C)C2 (configuration not stated) do in these assays?
SARS PLpro yeast: 4%; TbPYK inhibitor: 1%; LmPK inh: 0%; Cycloheximide cs: 1; Shiga toxin inh: 21; NS1 function inh: -2%

Results for CC(C)Nc1nc(Cl)nc(NC2CCCCC2)n1 ?
SARS PLpro yeast: -6%; TbPYK inhibitor: -1%; LmPK inh: 0%; Cycloheximide cs: 10; Shiga toxin inh: 14; NS1 function inh: -42%

Results for CN(C)S(=O)(=O)c1ccc(N2CCCC2)c(C(=O)OCC(=O)N2CCN(c3ccccc3)CC2)c1 ?
TbPYK inhibitor: 4%

How did CCOC(=O)c1c(NC(=O)c2cc(C)oc2C)sc(C(=O)Nc2ccc(Cl)cc2)c1C do in these assays?
SARS PLpro yeast: 1%; TbPYK inhibitor: 0%; LmPK inh: 1%; Cycloheximide cs: 24*; Shiga toxin inh: 40; NS1 function inh: 14%

Results for CC(C)Oc1cccc(C(=O)N/N=C/c2ccoc2)c1 ?
SARS PLpro yeast: 14%; TbPYK inhibitor: -4%; LmPK inh: -3%; Cycloheximide cs: 49*; Shiga toxin inh: 61*; NS1 function inh: 4%

How did O=C(CCNC(=O)c1ccc([N+](=O)[O-])cc1)NC1CCCc2ccccc21 (configuration not stated) do in these assays?
SARS PLpro yeast: -3%; TbPYK inhibitor: -2%

What do the screens show for `O=C(OCc1ccc(C(=O)c2ccccc2)cc1)c1cccc(-c2nnc(-c3ccccc3)o2)c1`?
SARS PLpro yeast: -3%; TbPYK inhibitor: -2%; LmPK inh: -5%; Cycloheximide cs: 22*; Shiga toxin inh: 64*; NS1 function inh: 14%

Results for Cc1ccc(N=C(NO)c2nonc2N)c(C)c1 ?
SARS PLpro yeast: -6%; TbPYK inhibitor: -2%; LmPK inh: 0%; Cycloheximide cs: 8; Shiga toxin inh: 11; NS1 function inh: -21%

How did Nc1c(C(=O)Nc2ccccc2)nnn1-c1ccc2c(c1)OCCO2 do in these assays?
SARS PLpro yeast: -29%; TbPYK inhibitor: -3%; LmPK inh: -10%; Cycloheximide cs: 34*; Shiga toxin inh: 74*; NS1 function inh: -51%

What do the screens show for `CCOC(=O)[C@H]1[C@H]2COc3ccc(C)cc3[C@@H]2N2C(=O)c3cc(C)ccc3NC(=O)[C@@]12C`?
SARS PLpro yeast: 3%; TbPYK inhibitor: 1%

How did CN(C)CCCOc1ccc(Cl)cc1Br do in these assays?
SARS PLpro yeast: -2%; TbPYK inhibitor: -3%; LmPK inh: -5%; Cycloheximide cs: -2; Shiga toxin inh: -9; NS1 function inh: 4%

Results for CCOC(=O)c1sc(-c2cccs2)nc1C ?
SARS PLpro yeast: -1%; TbPYK inhibitor: -3%; LmPK inh: -18%; Cycloheximide cs: 43*; Shiga toxin inh: 130*

What do the screens show for `O=C(N/N=C/c1cccc([N+](=O)[O-])c1O)C(O)(c1ccccc1)c1ccccc1`?
SARS PLpro yeast: 4%; TbPYK inhibitor: 4%; LmPK inh: -1%; Cycloheximide cs: -4; Shiga toxin inh: -10

Results for Cc1ccc(NC(=O)CN2CCCCCC2)cc1Br ?
SARS PLpro yeast: 6%; TbPYK inhibitor: -1%; LmPK inh: -9%; Cycloheximide cs: 19*; Shiga toxin inh: 73

Results for C/C(=N\Nc1nc2ccccc2[nH]1)c1ccc(C)o1 ?
SARS PLpro yeast: -13%; TbPYK inhibitor: 0%; LmPK inh: -12%; Cycloheximide cs: 38*; Shiga toxin inh: 30*; NS1 function inh: -16%

What do the screens show for `Cc1cccc(NC(=S)c2nc3ccccc3s2)c1`?
SARS PLpro yeast: 1%; TbPYK inhibitor: -12%; LmPK inh: -22%; Cycloheximide cs: 28*; Shiga toxin inh: 86*; NS1 function inh: 2%

What do the screens show for `COc1ccc(-n2ccn(CC(=O)NCCc3ccccc3)c(=O)c2=O)cc1OC`?
TbPYK inhibitor: 1%

What do the screens show for `O=C(Nc1ccccc1)c1ccc(NC(=O)C2CC2)cc1`?
SARS PLpro yeast: -4%; TbPYK inhibitor: -2%; LmPK inh: 0%; Cycloheximide cs: 32*; Shiga toxin inh: 42*; NS1 function inh: 1%

How did Cc1ccc(NC(=O)c2cc3ccccc3o2)cc1Cl do in these assays?
SARS PLpro yeast: -3%; TbPYK inhibitor: 2%; LmPK inh: -10%; Cycloheximide cs: 47*; Shiga toxin inh: 111*; NS1 function inh: -57%

Results for O=C(N/N=C/c1cccc([N+](=O)[O-])c1O)c1cccs1 ?
SARS PLpro yeast: inconclusive; TbPYK inhibitor: 6%; LmPK inh: -16%; Cycloheximide cs: 38*; Shiga toxin inh: active; NS1 function inh: -24%

How did COc1ccccc1NC(=O)COc1ccccc1C(=O)c1cnn(-c2ccccc2)c1 do in these assays?
SARS PLpro yeast: 8%; TbPYK inhibitor: -1%; LmPK inh: -5%; Cycloheximide cs: 47*; Shiga toxin inh: 24; NS1 function inh: 7%

How did O=C(Cn1c(=O)oc2cc(Cl)ccc21)Nc1cccc(C(F)(F)F)c1 do in these assays?
TbPYK inhibitor: 5%

Results for C/C(=N\NC(=O)CSCc1ccc(Cl)cc1)c1ccc(NC(=O)c2ccccc2)cc1 ?
SARS PLpro yeast: -13%; TbPYK inhibitor: 5%; LmPK inh: 0%; Cycloheximide cs: 23*; Shiga toxin inh: 21; NS1 function inh: -4%

How did CCCN(CCC)S(=O)(=O)c1ccc(C(=O)Nc2cc3oc4ccccc4c3cc2OC)cc1 do in these assays?
SARS PLpro yeast: 22%; TbPYK inhibitor: -3%; LmPK inh: 0%; Cycloheximide cs: 19*; Shiga toxin inh: -11; NS1 function inh: 3%

What do the screens show for `C/C(=N/NC(=O)C1CCCN1C(=O)c1ccc([N+](=O)[O-])cc1)c1ccc(Br)cc1` (configuration not stated)?
SARS PLpro yeast: 6%; TbPYK inhibitor: 4%; LmPK inh: -1%; Cycloheximide cs: -1; Shiga toxin inh: -2; NS1 function inh: -18%

How did Cc1ccc(NC(=O)CC(=O)c2ccccc2)cc1C do in these assays?
SARS PLpro yeast: -1%; TbPYK inhibitor: -2%; LmPK inh: 5%; Cycloheximide cs: 34*; Shiga toxin inh: 101*; NS1 function inh: 10%

Compound activity: PubChem BioAssay, National Center for Advancing Translational Sciences (NCATS)
